Here are results for four molecules from PubChem BioAssay (EPA / NIEHS).

Each structure is given as a SMILES string. Active and inactive are the calls of the source. Rule for the calls: active = hit-call score of the fitted dose curve at least 0.9, where 1 is the maximum; inactive = score below 0.9.

Common to all, as to settings: mRNA level, 48 h; actives raise or lower the signal
Read-out in experiment [1]: JUN Transcription Factor, JUN (gene 3725)
The experiment is described as follows: LTEA_HepaRG_JUN: Life Technologies and Expression Analysis (LTEA) Assay for JUN Transcription Factor using HepaRG (AID 2283513). Put shortly: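 Differentiated HepaRG cells were exposed to chemicals for 48 h in serum-free induction medium, 8 concentrations from 100 uM in half-log steps, 0.5% DMSO vehicle, in duplicate. JUN mRNA was quantified by TaqMan qRT-PCR, normalized to ACTB, GAPDH, POLR2A.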

Read-out in experiment [2]: Lipase C (LIPC), LIPC (gene 3990)
Description: LTEA_HepaRG_LIPC: Life Technologies and Expression Analysis (LTEA) Assay for Lipase C (LIPC) using HepaRG (AID 2283514). The gist of the method:
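Differentiated human HepaRG cells in serum-free induction medium were exposed in duplicate for 48 h to eight concentrations (top 100 uM, half-log steps, 0.5% DMSO). LIPC mRNA was quantified by TaqMan qRT-PCR, normalized to ACTB, GAPDH and POLR2A, with bidirectional fitting versus DMSO.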

Read-out in experiment [3]: Lipoprotein lipase (LPL), LPL (gene 4023)
The experiment is described as follows: LTEA_HepaRG_LPL: Life Technologies and Expression Analysis (LTEA) Assay for Lipoprotein lipase (LPL) using HepaRG (AID 2283515). The gist of the method: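 Differentiated human HepaRG cells in serum-free induction medium were exposed in duplicate for 48 h to eight half-log concentrations (top 100 uM) in 0.5% DMSO. LPL mRNA was quantified by TaqMan qRT-PCR, normalized to ACTB, GAPDH and POLR2A.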

Read-out in experiment [4]: MicroRNA 122 (MIR122), gene 406906
Description: LTEA_HepaRG_MIR122: Life Technologies and Expression Analysis (LTEA) Assay for MicroRNA 122 (MIR122) using HepaRG (AID 2283516). Note: the transcript read is the microRNA miR-122. Put shortly:
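Differentiated human HepaRG cells were exposed 48 h in serum-free induction medium to eight half-log concentrations (top 100 uM, 0.5% DMSO). Transcript level was measured by TaqMan qRT-PCR, normalized to ACTB, GAPDH and POLR2A, and fitted bidirectionally versus DMSO.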

Read-out in experiment [5]: matrix metalloproteinase-10 (MMP10), MMP10 (gene 4319)
The experiment is described as follows: LTEA_HepaRG_MMP10: Life Technologies and Expression Analysis (LTEA) Assay for matrix metalloproteinase-10 (MMP10) using HepaRG (AID 2283517). Put shortly: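 HepaRG, collagen I, ~100,000 cells/well; serum-free induction medium; 48 h exposure, duplicate, 8-pt half-log to 100 uM, 0.5% DMSO. Readout: TaqMan qRT-PCR, normalized to ACTB/GAPDH/POLR2A; bidirectional fit vs DMSO.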

Read-out in another experiment: MYC, MYC (gene 4609)
Description: LTEA_HepaRG_MYC: Life Technologies and Expression Analysis (LTEA) Assay for MYC using HepaRG (AID 2283518). The gist of the method: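 Expression changes were scored by TaqMan qRT-PCR with ACTB, GAPDH and POLR2A normalization. Cultures in serum-free induction medium received duplicate 8-point concentration series, highest 100 uM, for 48 h; DMSO (0.5%) served as baseline.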

Read-out in experiment [6]: matrix metalloproteinase-3 (MMP3), MMP3 (gene 4314)
Description: LTEA_HepaRG_MMP3: Life Technologies and Expression Analysis (LTEA) Assay for matrix metalloproteinase-3 (MMP3) using HepaRG (AID 2283519). The gist of the method: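 Differentiated human HepaRG cells, plated 48 h on collagen I, were exposed in duplicate for 48 h in serum-free induction medium to eight half-log concentrations up to 100 uM in 0.5% DMSO. MMP3 mRNA was quantified by TaqMan qRT-PCR, normalised to ACTB, GAPDH and POLR2A.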

Read-out in experiment [7]: Paternally Expressed 10 (PEG10), PEG10 (gene 23089)
Description: LTEA_HepaRG_PEG10: Life Technologies and Expression Analysis (LTEA) Assay for Paternally Expressed 10 (PEG10) using HepaRG (AID 2283520). Put shortly: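 Differentiated HepaRG cells, plated 48 h then switched to serum-free induction medium, were exposed in duplicate for 48 h to eight half-log concentrations topping at 100 uM in 0.5% DMSO. PEG10 mRNA was quantified by TaqMan qRT-PCR, normalised to ACTB, GAPDH and POLR2A.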

Read-out in experiment [8]: Protein phosphatase 2A (PPP2R4), PTPA (gene 5524)
The experiment is described as follows: LTEA_HepaRG_PPP2R4: Life Technologies and Expression Analysis (LTEA) Assay for Protein phosphatase 2A (PPP2R4) using HepaRG (AID 2283522). The gist of the method:
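Differentiated HepaRG cells in serum-free induction medium were exposed in duplicate for 48 h to eight concentrations, top 100 uM with half-log dilutions, in 0.5% DMSO. PPP2R4 mRNA was quantified by TaqMan qRT-PCR, normalized to ACTB, GAPDH and POLR2A.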

Read-out in experiment [9]: Phosphatase and tensin (PTEN), PTEN (gene 5728)
Description: LTEA_HepaRG_PTEN: Life Technologies and Expression Analysis (LTEA) Assay for Phosphatase and tensin (PTEN) using HepaRG (AID 2283523). Put shortly:
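Differentiated human HepaRG cells, plated 48 h then switched to serum-free induction medium, were exposed in duplicate for 48 h to eight half-log concentrations up to 100 uM in 0.5% DMSO. PTEN mRNA measured by TaqMan qRT-PCR, normalized to ACTB/GAPDH/POLR2A, bidirectional fit versus DMSO.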

Read-out in experiment [10]: solute carrier (SLC22A1), SLC22A1 (gene 6580)
The experiment is described as follows: LTEA_HepaRG_SLC22A1: Life Technologies and Expression Analysis (LTEA) Assay for solute carrier (SLC22A1) using HepaRG (AID 2283524). The gist of the method: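 Human HepaRG cells were plated 48 h, switched to serum-free induction medium, then exposed in duplicate for 48 h to 8-point half-log series from 100 uM in 0.5% DMSO. SLC22A1 mRNA measured by qRT-PCR, normalized to ACTB/GAPDH/POLR2A, fitted bidirectionally versus DMSO.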

Read-out in experiment [11]: Pyruvate Dehydrogenase Kinase 4 (PDK4), PDK4 (gene 5166)
The experiment is described as follows: LTEA_HepaRG_PDK4: Life Technologies and Expression Analysis (LTEA) Assay for Pyruvate Dehydrogenase Kinase 4 (PDK4) using HepaRG (AID 2283525). Put shortly: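 Differentiated human HepaRG cells, pre-cultured 48 h, were exposed in duplicate for 48 h in serum-free induction medium to eight half-log concentrations up to 100 uM in 0.5% DMSO. PDK4 mRNA was quantified by qRT-PCR, normalized to ACTB, GAPDH and POLR2A, bidirectional fitting versus DMSO.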

Read-out in experiment [12]: NAD(P)H dehydrogenase [quinone] 1 (NQO1), NQO1 (gene 1728)
Description: LTEA_HepaRG_NQO1: Life Technologies and Expression Analysis (LTEA) Assay for NAD(P)H dehydrogenase [quinone] 1 (NQO1) using HepaRG (AID 2283526). The gist of the method:
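Differentiated HepaRG cells, plated 48 h and then switched to serum-free induction medium, were exposed in duplicate for 48 h to 8-point half-log concentrations up to 100 uM in 0.5% DMSO. mRNA measured by qRT-PCR, normalized to ACTB, GAPDH, POLR2A; bidirectional fit versus DMSO.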

Read-out in experiment [13]: Nuclear factor erythroid 2-related factor 2 (Homo sapiens) (UniProt Q16236)
Description: LTEA_HepaRG_NFE2L2: Life Technologies and Expression Analysis (LTEA) Assay for Nuclear factor erythroid 2-related factor 2 (NFE2L2) Transcription Factor using HepaRG (AID 2283527).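 Note: TaqMan qRT-PCR transcript level normalised to ACTB GAPDH and POLR2A housekeeping genes.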 The gist of the method:
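Differentiated human HepaRG cells in serum-free induction medium were exposed for 48 h to eight concentrations (top 100 uM, half-log dilutions, 0.5% DMSO), in duplicate. NFE2L2 mRNA was quantified by TaqMan qRT-PCR, normalized to ACTB, GAPDH and POLR2A, with bidirectional fitting versus DMSO.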

Read-out in experiment [14]: succinate dehydrogenase complex iron sulfur subunit B (SDHB), SDHB (gene 6390)
The experiment is described as follows: LTEA_HepaRG_SDHB: Life Technologies and Expression Analysis (LTEA) Assay for succinate dehydrogenase complex iron sulfur subunit B (SDHB) using HepaRG (AID 2283528). The gist of the method:
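A human HepaRG culture in serum-free induction medium received test chemicals for 48 h over an eight-point range capped at 100 uM. SDHB expression change was quantified by qRT-PCR.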

Read-out in experiment [15]: Signal transducer and activator of transcription 3 (Homo sapiens) (UniProt P40763)
The experiment is described as follows: LTEA_HepaRG_STAT3: Life Technologies and Expression Analysis (LTEA) Assay for Signal transducer and activator of transcription (STAT3) using HepaRG (AID 2283529). Put shortly: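 Differentiated human HepaRG cells in serum-free induction medium were exposed in duplicate for 48 h to eight half-log concentrations up to 100 uM in 0.5% DMSO. STAT3 mRNA was quantified by TaqMan qRT-PCR, normalized to ACTB, GAPDH and POLR2A, and fitted bidirectionally against DMSO.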

Read-out in experiment [16]: solute carrier (SLCO1B1), SLCO1B1 (gene 10599)
Description: LTEA_HepaRG_SLCO1B1: Life Technologies and Expression Analysis (LTEA) Assay for solute carrier (SLCO1B1) using HepaRG (AID 2283530). Put shortly:
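Human HepaRG cultures treated for 48 h with an eight-concentration half-log series topping at 100 uM; SLCO1B1 measured by qRT-PCR and fitted bidirectionally relative to DMSO.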

Read-out in experiment [17]: sulfotransferase 2A1 (SULT2A1), SULT2A1 (gene 6822)
Description: LTEA_HepaRG_SULT2A1: Life Technologies and Expression Analysis (LTEA) Assay for sulfotransferase 2A1 (SULT2A1) using HepaRG (AID 2283531). Put shortly:
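Gene-expression endpoint in a human liver cell line: SULT2A1 mRNA change after 48 h chemical treatment, curves fitted in both directions relative to 0.5% DMSO vehicle. Concentrations spanned eight half-log steps from 100 uM.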

Read-out in experiment [18]: Transforming Growth Factor (TGFA), TGFA (gene 7039)
Description: LTEA_HepaRG_TGFA: Life Technologies and Expression Analysis (LTEA) Assay for Transforming Growth Factor (TGFA) using HepaRG (AID 2283532). Put shortly: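 Differentiated human HepaRG cells, plated 48 h then switched to serum-free induction medium, were exposed in duplicate for 48 h to 8-point half-log series from 100 uM in 0.5% DMSO. TGFA mRNA measured by qRT-PCR, normalized to ACTB/GAPDH/POLR2A, bidirectional fit versus DMSO.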

Read-out in experiment [19]: Nuclear factor NF-kappa-B p105 subunit (Homo sapiens) (UniProt P19838)
The experiment is described as follows: LTEA_HepaRG_NFKB1: Life Technologies and Expression Analysis (LTEA) Assay for Nuclear Factor Kappa B Subunit 1 (NFKB1) using HepaRG (AID 2283521).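 Note: TaqMan qRT-PCR transcript normalised to ACTB GAPDH and POLR2A housekeeping genes.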 Put shortly:
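Human HepaRG cells receive eight half-log concentrations, highest 100 uM, for 48 h. NFKB1 expression is then quantified by qRT-PCR and analysed for up- or down-regulation relative to 0.5% DMSO vehicle.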

Signal transducer and activator of transcription 3 (Homo sapiens), sequence (P40763 whole entry, looked up): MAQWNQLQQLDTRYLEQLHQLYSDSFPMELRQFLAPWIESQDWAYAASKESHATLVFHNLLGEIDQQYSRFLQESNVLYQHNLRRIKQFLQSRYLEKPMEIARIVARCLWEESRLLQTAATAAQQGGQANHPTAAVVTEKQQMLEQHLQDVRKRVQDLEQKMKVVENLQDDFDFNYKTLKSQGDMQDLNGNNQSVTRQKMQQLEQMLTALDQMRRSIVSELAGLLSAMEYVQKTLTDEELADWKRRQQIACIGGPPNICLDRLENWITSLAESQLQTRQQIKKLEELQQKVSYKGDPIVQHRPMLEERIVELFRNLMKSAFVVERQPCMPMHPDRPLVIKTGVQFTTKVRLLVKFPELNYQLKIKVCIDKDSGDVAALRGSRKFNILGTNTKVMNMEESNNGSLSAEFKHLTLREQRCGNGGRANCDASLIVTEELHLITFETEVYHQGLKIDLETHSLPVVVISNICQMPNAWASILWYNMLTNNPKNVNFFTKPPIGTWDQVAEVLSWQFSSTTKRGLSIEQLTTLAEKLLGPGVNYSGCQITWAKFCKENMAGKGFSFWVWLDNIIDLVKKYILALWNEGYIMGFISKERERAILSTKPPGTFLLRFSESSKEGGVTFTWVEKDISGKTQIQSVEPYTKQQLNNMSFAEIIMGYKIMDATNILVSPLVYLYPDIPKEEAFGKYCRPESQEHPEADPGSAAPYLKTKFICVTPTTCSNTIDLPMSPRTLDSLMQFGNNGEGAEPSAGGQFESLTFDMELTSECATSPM
Nuclear factor erythroid 2-related factor 2 (Homo sapiens), sequence (Q16236 whole entry, looked up): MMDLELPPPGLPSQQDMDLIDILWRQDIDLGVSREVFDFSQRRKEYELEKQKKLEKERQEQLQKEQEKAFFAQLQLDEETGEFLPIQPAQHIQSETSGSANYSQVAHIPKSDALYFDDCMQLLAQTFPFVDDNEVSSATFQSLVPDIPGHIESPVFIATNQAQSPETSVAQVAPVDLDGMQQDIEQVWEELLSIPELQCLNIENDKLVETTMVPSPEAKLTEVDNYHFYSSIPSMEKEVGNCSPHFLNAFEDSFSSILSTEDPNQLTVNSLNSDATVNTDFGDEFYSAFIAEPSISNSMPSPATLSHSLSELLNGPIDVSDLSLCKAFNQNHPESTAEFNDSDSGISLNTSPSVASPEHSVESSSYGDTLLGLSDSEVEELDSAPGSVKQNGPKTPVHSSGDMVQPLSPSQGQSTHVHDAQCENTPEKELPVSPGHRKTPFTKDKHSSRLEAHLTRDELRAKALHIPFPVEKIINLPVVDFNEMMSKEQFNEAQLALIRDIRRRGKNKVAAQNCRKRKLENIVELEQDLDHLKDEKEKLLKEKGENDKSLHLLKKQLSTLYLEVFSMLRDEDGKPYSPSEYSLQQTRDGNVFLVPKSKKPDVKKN
Nuclear factor NF-kappa-B p105 subunit (Homo sapiens), sequence (P19838 whole entry, looked up): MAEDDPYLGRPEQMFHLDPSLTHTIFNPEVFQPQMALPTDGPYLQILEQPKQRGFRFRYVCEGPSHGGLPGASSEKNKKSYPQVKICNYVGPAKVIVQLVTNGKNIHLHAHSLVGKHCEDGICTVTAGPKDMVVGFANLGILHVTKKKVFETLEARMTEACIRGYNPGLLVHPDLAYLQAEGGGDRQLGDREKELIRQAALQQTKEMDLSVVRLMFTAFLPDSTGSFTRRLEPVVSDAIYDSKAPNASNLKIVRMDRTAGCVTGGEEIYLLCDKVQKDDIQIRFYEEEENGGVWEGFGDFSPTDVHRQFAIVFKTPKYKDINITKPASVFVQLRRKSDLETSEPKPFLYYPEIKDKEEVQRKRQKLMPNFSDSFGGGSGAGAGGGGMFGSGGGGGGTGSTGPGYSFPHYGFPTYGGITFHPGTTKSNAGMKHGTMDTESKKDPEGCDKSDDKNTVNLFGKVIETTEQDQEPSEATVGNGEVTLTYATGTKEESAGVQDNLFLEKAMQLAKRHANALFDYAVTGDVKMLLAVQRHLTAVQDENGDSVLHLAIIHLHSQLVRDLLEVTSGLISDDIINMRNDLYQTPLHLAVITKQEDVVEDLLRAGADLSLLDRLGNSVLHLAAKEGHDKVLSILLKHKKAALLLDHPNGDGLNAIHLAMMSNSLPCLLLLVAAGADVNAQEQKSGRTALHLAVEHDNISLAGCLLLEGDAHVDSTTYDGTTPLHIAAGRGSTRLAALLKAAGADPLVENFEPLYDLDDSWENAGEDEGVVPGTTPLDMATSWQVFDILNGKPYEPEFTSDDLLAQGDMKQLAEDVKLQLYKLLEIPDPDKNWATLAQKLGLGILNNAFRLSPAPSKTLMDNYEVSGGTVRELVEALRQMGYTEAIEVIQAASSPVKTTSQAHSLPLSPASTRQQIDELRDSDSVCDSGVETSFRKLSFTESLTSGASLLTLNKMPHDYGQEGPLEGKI

Consider `CCCCC(CC)COC(=O)CCCCCCCCC(=O)OCC(CC)CCCC` (stereo not drawn), for which the outcome in [1] is “inactive”; in [2], “inactive”; in experiment [3], “inactive”; in experiment [4], “inactive”; in [5], “inactive”; with MYC, MYC (gene 4609) it was “inactive”. The molecule was called inactive in experiment [6], in experiment [7], in experiment [8], in [9], in experiment [10] and in [11]. Also, the call in experiment [12], in experiment [13], in experiment [14], in experiment [15], in experiment [16] and in [17] was inactive. In [18], the molecule was classed as inactive.
In the case of `CC(C)=CCCC(C)=CC=O`, the outcome is “inactive” in experiment [1]; “inactive” in [2]; “inactive” in experiment [3]; “inactive” in experiment [4]; “inactive” in [5]; “inactive” with MYC, MYC (gene 4609). Moreover, the outcome in experiment [6], in experiment [7], in experiment [8], in [9], in [10] and in experiment [11] was inactive. Further, the molecule was classed as inactive in experiment [12], in experiment [13], in [14], in [15], in experiment [16] and in experiment [18].
On to `CC(C)=CCC/C(C)=C\CO`, for which the outcome in [1] was “inactive”; in [2] it was “inactive”; in experiment [3] it was “inactive”; in experiment [4], “inactive”; in experiment [5] it was “inactive”; in the experiment with MYC, MYC (gene 4609), “inactive”. Further, the molecule was classed as inactive in experiment [6], in experiment [7], in experiment [19], in [8], in experiment [9] and in experiment [10]. For the same molecule, the molecule was classed as inactive in experiment [11], in [13], in experiment [14], in [15], in experiment [16] and in [18].
For `CN(C)c1ccc(N=NS(=O)(=O)O)cc1`, the outcome in experiment [1] is “inactive”; in experiment [2], “inactive”; in experiment [3] it was “inactive”; in [4], “inactive”; in experiment [5] it was “inactive”; with MYC, MYC (gene 4609), “inactive”. In addition, the result in [6], in [7], in experiment [8], in [9], in experiment [11] and in experiment [12] was inactive. The result in [13], in experiment [14], in experiment [16] and in [18] was inactive. For the same molecule, the AC50 – broadly, the concentration at which the activity in the assay is half-maximal – in [10] was 20.5 µM (active); in experiment [15] it was 0.717 µM (active).
